Assay results from PubChem BioAssay (Tox21).
Unmarked numbers belong to inactive results. Inconclusive results are not listed. Entries that show only a call come without a potency. Calls of active or inactive are those of the source. Unless noted, the call rests on the fitted dose curve; in most records, active means well fitted curve in the direction sought with a large enough effect in the repeat runs; inconclusive means weak or mixed curves; inactive means no such curve, though single readings can be large; an effect the other way counts as inactive or inconclusive.

Key:
[1] = qHTS assay to identify small molecule agonists of the TGF-beta/Smad signaling pathway - cell viability counter screen (AID 1346829); further: top concentration of the series differs between compounds; nearly all actives have a fitted effect of over 45% in size
How it was run: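 HEK 293T SBE-bla line, 5 hr compound exposure at 37 C, multiplexed CellTiter-Glo viability read by luminescence.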

[2] = qHTS assay to identify small molecule agonists of the TGF-beta/Smad signaling pathway (AID 1346859; active means well fitted activation curve with a large enough effect in the signal ratio in the repeat runs, not every such curve was filed as active; the % refers to the signal ratio; further: series mostly up to about 77 µM)
How it was run: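 SBE-bla HEK293T cells plated overnight, then compound exposure for 5 h at 37 C. Beta-lactamase reporter read with LiveBLAzer B/G FRET substrate after 2 h at room temperature, fluorescence at 405 nm excitation, 460/530 nm emission.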

[3] = target: Thyrotropin-releasing hormone receptor (Homo sapiens) (UniProt P34981); assay: qHTS assay to identify small molecule antagonists of the thyrotropin-releasing hormone receptor (TRHR) signaling pathway (AID 1346877; active means well fitted inhibition curve with a large enough effect in the repeat runs, not every such curve was filed as active; further: series mostly up to about 51 µM)
How it was run: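 Cells (TRHR-HEK293) are plated and kept 18 h at 37 °C/5% CO2. A calcium-sensitive dye is added for 2 h, compound follows for 5 min at room temperature, and TRH is then given at 1 nM final.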

[4] = target: Thyrotropin-releasing hormone receptor (Homo sapiens) (UniProt P34981); assay: qHTS assay to identify small molecule agonists of the thyrotropin-releasing hormone receptor (TRHR) signaling pathway (AID 1346891; calls by dose curve; further: series mostly up to about 58 µM)
How it was run: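 HEK293 cells expressing TRHR plated 18 h at 37 C/5% CO2, calcium dye-loaded 2 h at 37 C, then compound added (agonist mode); kinetic calcium fluorescence read 3 min at 1 s intervals; 15 concentrations in triplicate.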

[5] = Human pregnane X receptor (PXR) small molecule agonists, qHTS cell viability counter screen (AID 1346977); further: nearly all actives have a fitted effect of over 50% in size
How it was run: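 PXR-Luc HepG2 cells (2,000/well, 5% charcoal-stripped FBS) preincubated 5 hr, then exposed to compounds 24 hr at 37 C. Viability read in the same wells by CellTiter-Fluor fluorescence, reagent added at 23 hr, 1 hr incubation.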

[6] = Caspase-3/7 induction in HepG2 cells by small molecules, qHTS assay (AID 1346978); further: nearly all actives have a fitted effect of over 15% in size
How it was run: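 Caspase-3/7 induction was measured by Caspase-Glo 3/7 luminescence (30 min, room temperature) after a 17 hr compound exposure of wild-type HepG2 cells seeded at 2,000 per well and pre-incubated 5 hr.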

[7] = Caspase-3/7 induction in CHO-K1 cells by small molecules, qHTS assay (AID 1346980); further: nearly all actives have a fitted effect of over 15% in size
How it was run: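 Luminescent Caspase-Glo 3/7 read (30min, room temperature) quantified apoptosis induction. Cells were wild-type CHO-K1, treated with compound for 17hr at 37 C and 5% CO2.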

[8] = Caspase-3/7 induction in HepG2 cells by small molecules, qHTS cell viability counter screen (AID 1346981); further: series mostly up to about 92 µM; nearly all actives have a fitted effect of over 30% in size
How it was run: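 Steps: seed 2,000 HepG2 cells per well; incubate 5 hr at 37 C; pin-add compounds in DMSO; incubate 16 hr; add CellTiter-Fluor; after 1 hr at 37 C and 5% CO2, read fluorescence.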

[9] = target: Nuclear receptor subfamily 1 group I member 2 (Homo sapiens) (UniProt O75469); assay: Human pregnane X receptor (PXR) small molecule agonists, qHTS assay (AID 1346982); further: nearly all actives have a fitted effect of over 35% in size; further: potency means the concentration at half of the fitted maximal effect
How it was run: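 Agonist mode qHTS: PXR-Luc HepG2 cells plated 5 hr before DMSO-dissolved compounds were pinned in, cultured 24 hr at 37 C, 5% CO2; ONE-Glo luminescence readout.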

[10] = target: Cytochrome P450 2D6 (Homo sapiens) (UniProt P10635); assay: Cytochrome P450 Family 2 Subfamily D Member 6 (CYP2D6) small molecule antagonists: luciferase reporter qHTS assay (AID 1671196); further: nearly all actives have a fitted effect of over 50% in size; further: potency means the concentration at half of the fitted maximal effect
How it was run: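 P450-Glo format: CYP2D6 converts a proluciferin substrate to luciferin in an NADPH-driven reaction lasting 1 h at room temperature. Light output, proportional to CYP2D6 activity, reflects interference by test chemicals.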

[11] = target: Cytochrome P450 2C9 (Homo sapiens) (UniProt P11712); assay: Cytochrome P450 Family 2 Subfamily C Member 9 (CYP2C9) small molecule antagonists: luciferase reporter qHTS assay (AID 1671198); further: series mostly up to about 120 µM; nearly all actives have a fitted effect of over 50% in size
How it was run: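 Enzyme-substrate mix preincubated with compound 10 min at room temperature; reaction started with NADPH regeneration solution, 1 h 37C. Luminescent luciferin product read after 20 min detection reagent.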

[12] = target: Cytochrome P450 1A2 (Homo sapiens) (UniProt P05177); assay: Cytochrome P450 Family 1 Subfamily A Member 2 (CYP1A2) small molecule antagonists: luciferase reporter qHTS assay (AID 1671199); further: nearly all actives have a fitted effect of over 50% in size; further: potency means the concentration at half of the fitted maximal effect
How it was run: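 Inhibition of CYP1A2 conversion of proluciferin to luciferin, detected by luminescence. Reaction run 1 h at room temperature with NADPH regeneration after brief compound preincubation.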

[13] = target: Voltage-gated inwardly rectifying potassium channel KCNH2 (Homo sapiens) (UniProt Q12809); assay: Human Ether-a-go-go-Related Gene (hERG) channel small molecule antagonists: fluorescence cell-based qHTS assay (AID 1671200)
How it was run: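 hERG-U2OS cells plated overnight at 37 C, loaded with FluxOR II dye 1 h at RT in dark; after 10 min, thallium stimulus added. Fluorescence (480/540 nm) read kinetically for 2 min at 1 s intervals.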

[14] = target: Cytochrome P450 3A4 (Homo sapiens) (UniProt P08684); assay: Cytochrome P450 Family 3 Subfamily A Member 4 (CYP3A4) small molecule antagonists: luciferase reporter qHTS assay (AID 1671201)
How it was run: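 P450-Glo CYP3A4 luminescent assay: compounds preincubated 10 min at room temperature with enzyme and proluciferin substrate, NADPH regeneration added, 1 h room-temperature reaction, stopped with luciferin detection reagent; luminescence read after 20 min. Ketoconazole positive control.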

[15] = Caspase-3/7 induction in CHO-K1 cells by small molecules, qHTS cell viability counter screen (AID 1346979); further: nearly all actives have a fitted effect of over 35% in size
How it was run: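 Wild-type CHO-K1 cells (1,500/well) treated with compound after 5 h plating; after 16 h at 37C, viability read as CellTiter-Fluor fluorescence following 1 h reagent incubation, in the same wells as the caspase read.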

[16] = target: Cytochrome P450 2C19 (Homo sapiens) (UniProt P33261); assay: Cytochrome P450 Family 2 Subfamily C Member 19 (CYP2C19) small molecule antagonists: luciferase reporter qHTS assay (AID 1671197); further: nearly all actives have a fitted effect of over 65% in size; further: potency means the concentration at half of the fitted maximal effect
How it was run: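 First, compounds are pinned into enzyme-substrate mix and held 10 min at room temperature. Second, NADPH regeneration solution is added and plates incubate 1 h at 37C. Third, detection reagent is added and luminescence read after 20 min.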

[17] = target: Nuclear receptor subfamily 1 group I member 2 (Homo sapiens) (UniProt O75469); assay: CYP3A4 induction through human pregnane X receptor (PXR) by small molecules, qHTS assay (AID 1346984); further: nearly all actives have a fitted effect of over 40% in size
How it was run: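 Steps: seed DPX-2 cells, 5 hr at 37C; pin-transfer compounds; 24 hr at 37C; add Luciferin-IPA (3uM final), 3 hr at 37C; add One-Glo, 30 min RT; read luminescence.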

[18] = target: Nuclear receptor subfamily 1 group I member 2 (Homo sapiens) (UniProt O75469); assay: Human pregnane X receptor (PXR) activation by small molecules, qHTS assay (AID 1346985); further: nearly all actives have a fitted effect of over 40% in size
How it was run: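 DPX-2 cells (HepG2 co-transfected with a PXR response element and a CYP3A4-promoter luciferase construct) were seeded at 2,000 per well, rested 5 hr at 37C, then exposed to DMSO-dissolved compounds for 24 hr. Activation was read as luciferase luminescence.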

Chain of Cytochrome P450 2C19 (Homo sapiens) (P33261 whole entry, looked up): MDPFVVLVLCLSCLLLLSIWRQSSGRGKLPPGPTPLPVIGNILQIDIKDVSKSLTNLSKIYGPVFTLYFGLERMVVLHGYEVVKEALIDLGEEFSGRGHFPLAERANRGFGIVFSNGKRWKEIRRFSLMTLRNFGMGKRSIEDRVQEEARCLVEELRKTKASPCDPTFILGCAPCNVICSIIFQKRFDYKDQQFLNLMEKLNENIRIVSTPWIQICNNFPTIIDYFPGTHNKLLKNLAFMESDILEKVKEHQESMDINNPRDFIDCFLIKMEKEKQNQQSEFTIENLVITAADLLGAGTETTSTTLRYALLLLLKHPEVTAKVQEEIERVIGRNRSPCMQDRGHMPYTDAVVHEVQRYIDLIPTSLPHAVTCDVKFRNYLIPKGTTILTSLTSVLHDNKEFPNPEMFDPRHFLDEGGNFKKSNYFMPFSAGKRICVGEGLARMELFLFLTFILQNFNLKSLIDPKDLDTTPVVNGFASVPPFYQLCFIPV
Chain of Thyrotropin-releasing hormone receptor (Homo sapiens) (P34981 whole entry, looked up): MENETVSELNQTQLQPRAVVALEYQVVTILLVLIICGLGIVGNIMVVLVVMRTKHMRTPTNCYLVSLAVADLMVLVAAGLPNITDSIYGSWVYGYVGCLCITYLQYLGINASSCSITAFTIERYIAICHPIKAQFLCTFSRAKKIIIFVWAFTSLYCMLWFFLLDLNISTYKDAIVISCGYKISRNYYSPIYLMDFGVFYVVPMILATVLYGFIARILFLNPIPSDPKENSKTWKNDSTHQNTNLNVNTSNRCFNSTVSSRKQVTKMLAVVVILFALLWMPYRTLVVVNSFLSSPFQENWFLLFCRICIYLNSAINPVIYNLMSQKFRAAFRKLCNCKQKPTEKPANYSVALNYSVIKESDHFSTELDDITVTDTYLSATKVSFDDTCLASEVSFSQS
Chain of Cytochrome P450 1A2 (Homo sapiens) (P05177 whole entry, looked up): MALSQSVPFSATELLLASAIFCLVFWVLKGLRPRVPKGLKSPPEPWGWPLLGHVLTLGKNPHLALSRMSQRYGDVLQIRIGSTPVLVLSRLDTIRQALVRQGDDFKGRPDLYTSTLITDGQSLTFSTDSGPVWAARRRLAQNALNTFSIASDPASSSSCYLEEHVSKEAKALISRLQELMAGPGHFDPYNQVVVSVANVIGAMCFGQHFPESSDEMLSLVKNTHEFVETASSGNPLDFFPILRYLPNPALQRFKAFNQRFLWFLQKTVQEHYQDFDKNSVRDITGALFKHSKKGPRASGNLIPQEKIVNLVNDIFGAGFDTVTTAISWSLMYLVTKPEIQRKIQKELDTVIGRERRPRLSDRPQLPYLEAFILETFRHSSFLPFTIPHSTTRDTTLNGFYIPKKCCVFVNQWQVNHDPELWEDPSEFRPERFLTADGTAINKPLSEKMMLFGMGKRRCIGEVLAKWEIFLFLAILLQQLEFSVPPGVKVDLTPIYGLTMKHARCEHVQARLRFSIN
Chain of Cytochrome P450 2C9 (Homo sapiens) (P11712 whole entry, looked up): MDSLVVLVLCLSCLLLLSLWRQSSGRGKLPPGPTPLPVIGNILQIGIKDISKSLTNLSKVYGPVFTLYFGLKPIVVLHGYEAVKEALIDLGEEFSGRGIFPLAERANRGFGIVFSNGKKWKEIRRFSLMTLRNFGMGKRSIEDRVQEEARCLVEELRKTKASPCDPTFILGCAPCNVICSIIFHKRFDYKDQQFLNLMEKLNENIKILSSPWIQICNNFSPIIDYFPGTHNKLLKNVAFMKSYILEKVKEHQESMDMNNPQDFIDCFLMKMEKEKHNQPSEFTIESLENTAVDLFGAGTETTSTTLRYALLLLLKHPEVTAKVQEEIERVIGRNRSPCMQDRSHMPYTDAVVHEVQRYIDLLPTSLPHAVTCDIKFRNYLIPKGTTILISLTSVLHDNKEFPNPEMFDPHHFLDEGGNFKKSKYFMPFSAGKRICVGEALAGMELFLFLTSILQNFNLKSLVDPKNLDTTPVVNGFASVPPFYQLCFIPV
Chain of Cytochrome P450 3A4 (Homo sapiens) (P08684 whole entry, looked up): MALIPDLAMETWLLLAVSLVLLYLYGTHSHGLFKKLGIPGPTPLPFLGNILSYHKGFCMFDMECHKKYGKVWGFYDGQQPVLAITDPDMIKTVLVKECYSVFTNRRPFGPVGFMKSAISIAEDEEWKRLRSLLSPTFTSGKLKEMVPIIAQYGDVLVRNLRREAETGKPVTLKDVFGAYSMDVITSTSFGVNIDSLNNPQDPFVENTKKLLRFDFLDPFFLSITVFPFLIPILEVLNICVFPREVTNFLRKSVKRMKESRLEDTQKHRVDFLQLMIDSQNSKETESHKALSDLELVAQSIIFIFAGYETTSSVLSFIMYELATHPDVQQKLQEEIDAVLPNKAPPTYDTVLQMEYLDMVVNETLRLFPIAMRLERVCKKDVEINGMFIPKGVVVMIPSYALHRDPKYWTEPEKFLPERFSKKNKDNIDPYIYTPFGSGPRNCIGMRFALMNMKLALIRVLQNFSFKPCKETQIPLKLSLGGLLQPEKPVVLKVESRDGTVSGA
Chain of Cytochrome P450 2D6 (Homo sapiens) (P10635 whole entry, looked up): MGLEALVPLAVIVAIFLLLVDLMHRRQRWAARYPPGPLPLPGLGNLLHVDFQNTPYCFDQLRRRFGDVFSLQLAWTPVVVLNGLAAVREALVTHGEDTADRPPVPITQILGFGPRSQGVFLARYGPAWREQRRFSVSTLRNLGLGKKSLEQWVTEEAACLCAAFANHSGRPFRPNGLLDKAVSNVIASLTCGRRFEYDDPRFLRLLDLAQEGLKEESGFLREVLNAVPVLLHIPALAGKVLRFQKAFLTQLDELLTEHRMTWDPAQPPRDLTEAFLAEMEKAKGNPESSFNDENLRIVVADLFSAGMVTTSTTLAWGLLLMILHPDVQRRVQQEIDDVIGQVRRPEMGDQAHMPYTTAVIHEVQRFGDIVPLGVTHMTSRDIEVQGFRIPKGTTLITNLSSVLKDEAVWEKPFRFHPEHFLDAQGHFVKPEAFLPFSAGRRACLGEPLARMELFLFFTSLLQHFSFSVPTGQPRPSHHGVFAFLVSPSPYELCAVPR
Chain of Nuclear receptor subfamily 1 group I member 2 (Homo sapiens) (O75469 whole entry, looked up): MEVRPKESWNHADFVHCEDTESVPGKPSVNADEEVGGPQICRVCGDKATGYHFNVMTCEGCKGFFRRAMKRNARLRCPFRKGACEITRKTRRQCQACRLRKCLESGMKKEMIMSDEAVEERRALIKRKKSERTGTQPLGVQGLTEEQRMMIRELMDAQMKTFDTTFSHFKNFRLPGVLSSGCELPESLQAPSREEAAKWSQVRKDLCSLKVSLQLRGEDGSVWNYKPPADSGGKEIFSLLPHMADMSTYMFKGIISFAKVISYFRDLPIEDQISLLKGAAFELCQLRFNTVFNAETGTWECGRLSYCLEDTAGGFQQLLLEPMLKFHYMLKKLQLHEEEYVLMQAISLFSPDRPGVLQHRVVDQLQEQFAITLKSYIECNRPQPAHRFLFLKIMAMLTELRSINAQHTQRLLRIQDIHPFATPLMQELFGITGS
Chain of Voltage-gated inwardly rectifying potassium channel KCNH2 (Homo sapiens) (Q12809 whole entry, looked up): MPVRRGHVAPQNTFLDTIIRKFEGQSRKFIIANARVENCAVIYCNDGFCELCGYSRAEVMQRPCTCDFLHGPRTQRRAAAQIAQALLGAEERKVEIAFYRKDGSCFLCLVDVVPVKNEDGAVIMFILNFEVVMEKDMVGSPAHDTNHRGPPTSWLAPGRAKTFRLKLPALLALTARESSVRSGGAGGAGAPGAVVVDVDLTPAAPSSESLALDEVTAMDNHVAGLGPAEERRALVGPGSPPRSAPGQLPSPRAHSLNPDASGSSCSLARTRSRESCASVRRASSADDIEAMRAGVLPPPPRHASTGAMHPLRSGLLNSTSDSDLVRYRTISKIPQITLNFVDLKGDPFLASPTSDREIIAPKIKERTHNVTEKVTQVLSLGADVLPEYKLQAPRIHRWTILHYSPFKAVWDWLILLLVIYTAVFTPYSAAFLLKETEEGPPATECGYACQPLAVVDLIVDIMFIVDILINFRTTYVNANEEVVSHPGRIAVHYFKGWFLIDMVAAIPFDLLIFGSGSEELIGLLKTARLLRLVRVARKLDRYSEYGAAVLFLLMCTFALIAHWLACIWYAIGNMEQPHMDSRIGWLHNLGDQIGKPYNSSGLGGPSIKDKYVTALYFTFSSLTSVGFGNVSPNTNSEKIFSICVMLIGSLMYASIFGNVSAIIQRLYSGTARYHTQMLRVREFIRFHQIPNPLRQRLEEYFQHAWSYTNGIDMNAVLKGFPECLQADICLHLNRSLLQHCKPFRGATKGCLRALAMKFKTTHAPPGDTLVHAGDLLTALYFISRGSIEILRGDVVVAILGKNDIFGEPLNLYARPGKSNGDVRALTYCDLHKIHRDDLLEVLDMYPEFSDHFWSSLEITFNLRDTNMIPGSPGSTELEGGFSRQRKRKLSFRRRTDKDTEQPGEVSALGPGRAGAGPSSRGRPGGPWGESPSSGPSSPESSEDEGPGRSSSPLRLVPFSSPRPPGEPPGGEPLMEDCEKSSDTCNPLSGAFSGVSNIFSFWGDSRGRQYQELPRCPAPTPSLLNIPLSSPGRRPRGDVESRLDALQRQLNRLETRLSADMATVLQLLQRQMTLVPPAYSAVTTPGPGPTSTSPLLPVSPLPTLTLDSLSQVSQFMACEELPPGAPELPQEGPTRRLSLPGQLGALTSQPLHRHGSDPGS

| Structure (SMILES) | outcome [1] | outcome [2] | outcome [3] | Potency [4] | outcome [5] | outcome [6] | outcome [7] | outcome [8] | Potency [9] | Potency [10] | Potency [11] | Potency [12] | Potency [13] | Potency [14] | Potency [15] | Potency [16] | outcome [17] | outcome [18] |
| --- | --- | --- | --- | --- | --- | --- | --- | --- | --- | --- | --- | --- | --- | --- | --- | --- | --- | --- |
| Cc1ccc(Br)cc1 | inactive | inactive | inactive | inactive | inactive | inactive | inactive | inactive | inactive | inactive | inactive | inactive | inactive | inactive |  |  |  |  |
| CCCCCCCCCCCCCC(=O)OCC | inactive | inactive | inactive | inactive | inactive | inactive | inactive |  | inactive | inactive |  |  | inactive | inactive | inactive | inactive |  |  |
| CC(C)(C)NCC(O)COc1cccc2c1CCC(=O)N2 (stereo unspecified) | inactive | inactive | inactive | inactive | inactive | inactive | inactive | inactive |  | inactive |  |  | inactive | inactive | inactive |  |  |  |
| CC(O)C(CO)C(C)O (stereo unspecified) | inactive | inactive | inactive | inactive | inactive | inactive | inactive | inactive | inactive | inactive | inactive | 32.1 µM (active) | inactive | inactive |  | 80.6 µM (active) |  |  |
| CCC(C)SSC(C)CC (stereo unspecified) | inactive | inactive | inactive | inactive | inactive | inactive | inactive | inactive | inactive | 31.7 µM (active) |  |  | inactive | inactive | inactive | inactive |  |  |
| Cc1ccccc1OCC(=O)O | inactive | inactive | inactive | inactive | inactive |  | inactive | inactive | inactive | inactive |  | inactive | inactive | inactive | inactive | inactive |  |  |
| CC(C)(C)c1ccc(C(=O)CCCCl)cc1 | inactive | inactive | inactive | inactive | inactive | inactive | inactive | inactive | 26.6 µM (active) | inactive |  | 12.3 µM (active) | inactive | inactive |  | inactive |  |  |
| O=C(O)CCC(=O)Nc1ccc(S(=O)(=O)Nc2nccs2)cc1 | inactive | inactive | inactive | inactive | inactive | inactive | inactive | inactive |  |  |  |  | inactive |  | inactive |  |  |  |
| C[C@]12C=CC(=O)C=C1[C@@H](F)C[C@@H]1[C@@H]2[C@@H](O)C[C@@]2(C)[C@H]1CC[C@]2(O)C(=O)CO | inactive | inactive | inactive | inactive | inactive |  | inactive | inactive | inactive | inactive | inactive | inactive | inactive |  | inactive | inactive | inactive | inactive |
| CCCCN(CCCC)CCCCCCN(CCCC)CCCC | inactive | inactive |  | inactive | inactive | inactive | inactive | inactive | inactive | 5.03 µM (active) |  | inactive | inactive | inactive |  | inactive |  |  |
| NC(=O)CC[C@@H](N)C(=O)O | inactive | inactive |  | inactive | inactive | inactive | inactive | inactive |  |  |  |  | inactive |  | inactive |  |  |  |
| CC(C)CC(O)Cc1ccccc1 (stereo unspecified) | inactive | inactive |  | inactive | inactive | inactive | inactive | inactive | inactive | inactive |  |  | inactive | inactive | inactive | 71 µM (active) |  |  |
| CCC(C)(C)C | inactive | inactive |  | inactive | inactive | inactive | inactive | inactive | inactive | inactive |  | 37.7 µM (active) | inactive | inactive | inactive | inactive |  |  |
